About 83,000 compounds went through this panel and 20% of them were active in at least one assay; those are over-represented in the sample as a whole.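 Single-dose data. Exposure time 48 hours. Values below 10 considered active.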 Unmarked numbers belong to inactive results.
system: SK-MEL-28 melanoma; assay: NCI-60 one-dose screen, 48 h (100 = growth as untreated, 0 = no growth, -100 = all killed); settings: 10 µM unless noted

SMILES	growth
O=C1C(Cl)=C(NCCCCCCNC2=C(Cl)C(=O)c3ccccc3C2=O)C(=O)c2ccccc21	111%
O=C1c2c(c3c4ccccc4[nH]c3c3ccc4ccccc4c23)C(=O)N1CCN1CCNCC1	100%
COc1ccccc1CNc1c2ccccc2nc2ccccc12	80%
